Assay results: the supplement of paper PMC10732440
± gives the standard deviation of the averaged measurements.

Tested on: Caenorhabditis elegans N2 infected with Nematocida parisii ERTm1
Assay: progeny production relative to DMSO uninfected control; higher = more progeny despite microsporidia infection (inhibition of infection with low host toxicity)
Settings: infection time 6 days
How it was run: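 Wild-type C. elegans L1 larvae, synchronised by bleaching, were added at 100 per well to 96-well plates containing K-medium, E. coli OP50 and 15,000 N. parisii spores/μL, and compound was pinned in to 100 μM or 40 μM in 1% DMSO. The plates were shaken at 21°C for 6 days, after which worms were stained with Rose Bengal, scanned on a flatbed scanner and counted using WorMachine. Each compound and dose was run three times. Progeny production is expressed as a percentage of wells with vehicle but no spores, averaged over the replicates.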

SMILES | progeny production (40 µM) [%] | progeny production (100 µM) [%]
O=C(CSc1nnc(Br)n1-c1ccc(C2CC2)c2ccccc12)Nc1ccc(C(=O)O)cc1Cl | 3.49 ± 1.1 | 15.1 ± 5.4
Oc1c(C(Nc2ccccn2)c2ccccc2)ccc2cccnc12 (centres undefined) | 8.66 ± 7.6 | 9.12 ± 7.2
Cc1cc(O)c2c(c1)C(=O)c1c(I)c(O)c(I)c(O)c1C2=O | 8.9 ± 5.8 | 25.1 ± 5.2
C[C@@H](O)[C@H](N)C(=O)NS(=O)(=O)c1cccc(-c2ccc3[nH]ncc3c2)c1 | 3.15 ± 1.8 | 20.2 ± 20
COc1ccc(SCC(=O)N2c3ccccc3Sc3ccccc32)cc1 | 5.84 ± 2.3 | 14.1 ± 5.9
O=S(=O)(NCB(O)O)c1cc2c(Cl)ccc(Cl)c2s1 | 4.07 ± 0.53 | 15.8 ± 20
COc1ccc2nc(-c3ccccc3)cc(O)c2c1 | 10.7 ± 7.9 | 8.32 ± 3.4
Nc1cnn(C2OC(CO)C(O)C2O)c(=O)n1 (centres undefined) | 3.5 ± 1.1 | 13.1 ± 5.4
C[C@@H]1O[C@@H]1P(=O)(O)O | 4.36 ± 0.35 | 15.3 ± 13
Cc1cc(CCCOc2c(C)cc(-c3noc(C(F)(F)F)n3)cc2C)on1 | 1.93 ± 0.29 | 15.4 ± 3.2
CC[N+]1(C/C2=C/CCCCCC2)CCC(NC(=O)C2c3cc(Cl)ccc3Oc3ccc(Cl)cc32)CC1 (centres undefined) | 3.01 ± 1.9 | 2.8 ± 2.2
Nc1nc(O)c2ncn([C@@H]3O[C@H](CO)[C@@H](O)[C@H]3F)c2n1 | 4.36 ± 1.3 | 9.71 ± 4.6
OB1OCc2cc(Cl)ccc21 | 4.68 ± 1.6 | 21.3 ± 17
COc1cc(C(C(=O)NC2CCCCC2)N(C(=O)Cc2c[nH]c3ccccc23)c2ccc(C(C)C)cc2)cc(OC)c1OC (centres undefined) | 5.01 ± 0.57 | 7.98 ± 2
Cc1c(N)cccc1Cn1ccc(OCCc2cccs2)cc1=O | 7.99 ± 2.1 | 15.6 ± 15
O=C(Cc1ccccc1F)Nc1nc2ccccc2[nH]1 | 4.94 ± 2.8 | 8.29 ± 4.9
CCc1cc(CCCOc2c(C)cc(-c3noc(C(F)(F)F)n3)cc2C)on1 | 5.28 ± 4 | 12.5 ± 14
CCc1c(O)nc2ccc(F)cc2c1OCC1CCC1 | 6.76 ± 3.3 | 16.2 ± 9.1
Oc1cc(-c2cccc3ccccc23)[nH]n1 | 2.92 ± 0.16 | 18.4 ± 18
Cc1cc(Nc2ccc(F)cc2)nc(SCc2nc3ccccc3[nH]2)n1 | 3.08 ± 0.71 | 16.7 ± 14
CN1c2ccc(Cl)cc2N(c2ccccc2)C(=O)c2cn(Cc3ccc(CN4CCOCC4)cc3)nc21 | 5.41 ± 0.76 | 6.28 ± 3

SMILES | progeny production (40 µM) [%] | progeny production (100 µM) [%]
O=C(Nc1ccc(N2CCN(C(=O)c3ccccc3)CC2)cc1)c1ccc2c(c1)OCO2 | 5.03 ± 1.4 | 15.6 ± 10
CCO/N=C/c1ccc(OCCCCN2CCN(c3ccncc3)C2=O)cc1 | 5.24 ± 4.2 | 9.79 ± 7.8
CC(C)(C)c1cccc(-c2nc3cc(C(=N)N)ccc3[nH]2)c1O | 2.13 ± 0.25 | 20.4 ± 23
Fc1ccc(-c2nc(-c3c[nH]c4ccc(Br)cc34)[nH]c2-c2ccc(F)cc2)cc1 | 3.87 ± 1.5 | 6.81 ± 2.8
CCCCCCC1c2ccc(O)cc2Oc2cc(O)ccc21 | 4.98 ± 1.8 | 29.9 ± 30
CCC(C)n1ncn(-c2ccc(N3CCN(c4ccc(OCC5COC(Cn6cncn6)(c6ccc(Cl)cc6Cl)O5)cc4)CC3)cc2)c1=O (centres undefined) | 4.85 ± 1.2 | 22.8 ± 5.2
Nc1ccc2oc(=O)ccc2c1I | 3.87 ± 2.3 | 7.24 ± 3.6
c1ccc(Cn2c(-c3ccccn3)nc3ccccc32)cc1 | 3.12 ± 1.9 | 4.55 ± 2.1
CC(C)(C)NC(=O)N[C@H](C(=O)N1C[C@H]2[C@@H]([C@H]1C(=O)NC(CC1CCC1)C(=O)C(N)=O)C2(C)C)C(C)(C)C (some centres undefined) | 3.73 ± 0.22 | 7.69 ± 4.1
Nc1nc(Nc2ccc3nc(-c4ccc(F)cc4)cc(N)c3c2)cc(-c2ccccc2)n1 | 3.92 ± 1.1 | 7.7 ± 7.8
O=C(O)CCNC(=O)c1ccccc1 | 13 ± 12 | 16.4 ± 8.7
CCCCC(CC)CNC(=N)NC(=N)NCCCCCCNC(=N)NC(=N)NCC(CC)CCCC (centres undefined) | 5.25 ± 0.29 | 24.3 ± 32
O=C(Nc1nnc(-c2ccccc2)o1)c1ccc(F)cc1 | 5.03 ± 1.8 | 6.37 ± 4.7
C[C@H](Cn1cnc2c(N)ncnc21)OCP(=O)(O)O | 6.28 ± 6.8 | 17.4 ± 6
COc1ccc(COc2cc3oc(=O)c4cc(C(C)O)ccc4c3cc2OC)cc1 (centres undefined) | 5.78 ± 0.94 | 10.9 ± 7
Nc1nc(O)c(Br)c(-c2cccc(Cl)c2)n1 | 4.12 ± 0.52 | 12.1 ± 5.2
CC(C)C(=O)N[C@H]1[C@H]([C@H](O)[C@H](O)CO)OC(C(=O)O)=C[C@@H]1N=[N+]=[N-] | 5.36 ± 3.2 | 14.6 ± 5.9
CC(=O)Oc1ccccc1C(=O)Nc1ncc([N+](=O)[O-])s1 | 3.11 ± 1.7 | 10.8 ± 5.3
CNc1nc(=O)[nH]cc1F | 2.97 ± 1.7 | 12.9 ± 10
CCCc1ccc(-c2cc3cn([C@H]4C[C@H](O)[C@@H](CO)O4)c(=O)nc3o2)cc1 | 3.62 ± 2.5 | 11 ± 5.5
O=C(c1ccccc1)N1CCN(c2ccccc2NC(=O)C(Cl)(Cl)Cl)CC1 | 13 ± 10 | 12.7 ± 8.6
